Laboratory results taken from PubChem BioAssay AID743167 (National Center for Advancing Translational Sciences (NCATS), 2013).
“And” between values parts separate entries of the source, which are not always exact repeats. Equal values may be shown once. Results filed as inconclusive are left out. The source made the active and inactive calls. The call rests on the fitted dose curve; in most records, active means well fitted activation curve with a large enough effect; inconclusive means small, poorly fitted or top-dose-only effect; inactive means flat fitted curve, though single readings scatter.

assay: Extended Characterization of HPGD Inhibitors: PGE2 Assay in A549 Cells; settings: PGE2 HTRF level, 16 h
Text: The central role of HPGD is to inactivate prostaglandins such as prostaglandin E2 (PGE2) or prostaglandin D2 (PGD2). These prostaglandins are involved in a number of processes, including inflammation, differentiation, and cellular signaling, which makes HPGD an important target for pharmacological intervention. A number of prostaglandins of particular biological interest have been identified as substrates of HPGD. […] Over-production of PGE2 has been reported to promote tumor-associated neovascularization, cell proliferation, and tumor growth. […] In this orthogonal assay, we set out to measure if compounds were able to increase PGE2 production NIH Chemical Genomics Center [NCGC] NIH Molecular Libraries Probe Centers Network [MLPCN] MLPCN Grant: MH084681 Assay Submitter (PI): Structural Genomics Consortium
A549 cells, LNCaP cells or media were dispensed in 384-well plates (ProxiPlate-384 Plus, PerkinElmer, Shelton, CT) at 5,000 cells/9.9 uL/well using a CappAero384 multichannel pipette (Odense, Denmark). Separately on the plate, 10 uL of PGE2 calibration standards at a starting assay concentration of 5,000 pg/mL (1:2 dilution, 12-points, n = 1, prepared in media, Cisbio, Bedford, MA) were dispensed. Compounds (100 nL, final concentration range from 41.9 nM to 100 uM) were transferred using an ATS Acoustic Liquid Dispenser (EDC Biosystems, Fremont, CA). After being mixed using an automated liquid handler (CyBio, Jena, Germany), samples were incubated (37 deg C, 5% CO2, under a humidified atmosphere) for 16 hours. PGE2 labeled conjugates were added to each well, first 5 uL of PGE2-d2, followed by 5 uL of anti-PGE2-cryptate, centrifuged (1,500 rpm, 15 sec) and incubated (RT, protected from light) for 5 hours. Time-resolved fluorescence intensity (320 nm excitation, 615 and 665 nm emission) was measured using an Envision plate reader (PerkinElmer). Data was expressed as the ratio of 665 nm/615 nm emissions. Concentration (pg/mL) of samples were calculated from a 4-parameter logistic calibration curves of the PGE2 standards.

Row | Structure (SMILES) | Potency
1 | CC(C)(C)n1cnc2cc(C(=O)N3CCCCC3)ccc21 | 2.09 µM (active)
2 | CC(C)(C)c1ccc(-n2cnc3cc(C(=O)N4CCCCC4)ccc32)cc1 | 20.9 µM (active)
3 | Clc1cccc(CSc2nc3ncc(Br)cc3[nH]2)c1 | 0.296 µM (active)
4 | Brc1cnc2nc(SCc3ccccn3)[nH]c2c1 | 5.9 µM (active)
5 | Cc1cccc(-n2cnc3cc(C(=O)N4CCCCCC4)ccc32)c1 | 2.96 µM (active)
6 | Cc1cccc(-n2cnc3cc(C(=O)N4CCCC(C)(C)C4)ccc32)c1 | 0.743 µM (active)
7 | COc1ccc(-n2cnc3cc(C(=O)N4CCCCC4)ccc32)cc1 | 0.662 µM (active)
8 | Cc1cc(-c2nnc3n2CCCCC3)c(C)n1-c1ccc(Br)cc1 | 0.59 µM (active)
9 | CCOC(=O)c1ccc(-n2cnc3cc(C(=O)N4CCCCC4)ccc32)cc1 | 1.87 µM (active)
10 | Cc1cc(-c2nnc3n2CCCCC3)c(C)n1-c1ccc(F)cc1 | 0.662 µM (active)
11 | Cc1ccc(-n2c(C)cc(-c3nnc4n3CCCCC4)c2C)cc1 | 0.166 µM (active)
12 | COc1ccccc1-n1cnc2cc(C(=O)N3CCCCC3)ccc21 | 16.6 µM (active)
13 | Brc1cnc2nc(SCc3ccncc3)[nH]c2c1 | 0.833 µM (active)
14 | Brc1cnc2nc(SCc3cccnc3)[nH]c2c1 | 8.33 µM (active)
15 | CN1CC[C@@H](c2c(O)cc(O)c3c(=O)cc(-c4ccccc4Cl)oc23)[C@@H](O)C1 | 3.32 µM (active)
16 | Cc1cc(-c2nnc3n2CCCCC3)c(C)n1-c1ccc(C(F)(F)F)cc1 | 0.833 µM (active)
17 | c1ccc(-n2cc(-c3nnc4n3CCCCC4)c3ccccc32)cc1 | 1.66 µM (active)
18 | N#Cc1cccc(CSc2nc3ncc(Br)cc3[nH]2)c1 | 7.43 µM (active)
19 | Cc1cccc(-n2cnc3cc(C(=O)N4CCCCC4)ccc32)c1 | 0.469 µM (active)
20 | Cc1cccc(-n2cnc3cc(C(=O)N4CCCC4)ccc32)c1 | 1.87 µM (active)

Row | Structure (SMILES) | Potency
21 | O=[N+]([O-])c1ccccc1CSc1nc2ncc(Br)cc2[nH]1 | 0.148 µM (active)
22 | Clc1ccc(CSc2nc3ncc(Br)cc3[nH]2)cc1 | 16.6 µM (active)
23 | Cc1cccc(-n2cnc3cc(C(=O)N4CCCC(C(F)(F)F)C4)ccc32)c1 (stereo not given) | 1.32 µM (active)
24 | CCCCn1cnc2cc(C(=O)N3CCCCC3)ccc21 | 2.96 µM (active)
25 | CCCCC[C@H](O)/C=C/[C@H]1[C@H](O)CC(=O)[C@@H]1C/C=C\CCCC(=O)O | 0.148 µM (active)
26 | N#Cc1ccccc1CSc1nc2ncc(Br)cc2[nH]1 | 372 nM (active) and 7.43 µM (active) and 743 nM (active)
27 | COc1ccc(CSc2nc3ncc(Br)cc3[nH]2)cc1F | 7.43 µM (active)
28 | Cc1cc(-c2nnc3n2CCCCC3)c(C)n1-c1cccc(Cl)c1 | 0.59 µM (active)
29 | O=[N+]([O-])c1cccc(CSc2nc3ncc(Br)cc3[nH]2)c1 | 0.418 µM (active)
30 | CC(C)c1cccc(-n2cnc3cc(C(=O)N4CCCCC4)ccc32)c1 | 2.35 µM (active)
31 | Cc1cc(-c2nnc3n2CCCCC3)c(C)n1-c1ccncc1 | 33.2 µM (active)
32 | N#Cc1ccc(CSc2nc3ncc(Br)cc3[nH]2)cc1 | 0.332 µM (active)
33 | Cc1cc(-c2nnc3n2CCCCC3)c(C)n1-c1ccccn1 | 26.4 µM (active)
34 | Cc1cc(-c2nnc3n2CCCCC3)c(C)n1-c1cccc(C#N)c1 | 2.64 µM (active)
35 | Cc1ccc(-n2cnc3cc(C(=O)N4CCCCC4)ccc32)cc1 | 0.469 µM (active)
36 | O=C(c1ccc2c(c1)ncn2-c1cccc(C(F)(F)F)c1)N1CCCCC1 | 2.64 µM (active)
37 | CC(C)(C)c1cccc(-n2cnc3cc(C(=O)N4CCCCC4)ccc32)c1 | 18.7 µM (active)
38 | O=[N+]([O-])c1ccc(CSc2nc3ncc(Br)cc3[nH]2)cc1 | 0.235 µM (active)
39 | Cc1cccc(-n2cnc3cc(C(=O)N4CCC(Br)CC4)ccc32)c1 | 1.18 µM (active)
40 | COc1cccc(-n2cnc3cc(C(=O)N4CCCCC4)ccc32)c1 | 0.833 µM (active)
